# Test results: PubChem BioAssay AID651719 (The Scripps Research Institute Molecular Screening Center, 2012)
# The campaign covered roughly 360,000 compounds. About 1,600 (0.44%) were called active.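 How the source made its calls: active means inhibition above the screen-wide average plus 3 SD (cut at about 13% in these data); inactive means the rest.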 Shown is part of a subset that was picked to be rich in actives.
# Target: Galanin receptor type 3 (Homo sapiens) (UniProt O60755)
# Assay: blockers of human galanin receptor 3 – cell-based, fluorescence readout, primary screen (AID 651719);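 further: forskolin and galanin both at EC90 stimulate the cells; cAMP rise reported by CNG channel membrane potential dye signal; 0% = forskolin plus galanin with DMSO and 100% = forskolin alone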
# Settings: HEK293 GalR3-CNG cAMP membrane potential fluorescence; at 3 µM; stronger effect = higher value; galR3 body fused to GalR1 C-terminus
# Sequence of Galanin receptor type 3 (Homo sapiens) (O60755 1-299 limits assumed): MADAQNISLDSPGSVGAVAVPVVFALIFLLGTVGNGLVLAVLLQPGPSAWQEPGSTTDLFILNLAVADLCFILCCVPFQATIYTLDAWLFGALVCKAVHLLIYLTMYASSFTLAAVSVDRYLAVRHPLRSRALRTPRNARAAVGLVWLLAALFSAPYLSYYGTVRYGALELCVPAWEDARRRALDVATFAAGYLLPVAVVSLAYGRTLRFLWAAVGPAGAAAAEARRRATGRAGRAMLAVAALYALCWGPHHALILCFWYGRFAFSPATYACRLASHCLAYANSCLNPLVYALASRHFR
row,SMILES,inhibition
1,COC(=O)[C@]12C[C@H](CC(=O)NCc3ccc(OC)c(OC)c3)C(=O)N(Cc3ccccc3)C1=C[C@H](C(C)C)O[C@@H]2C1CC1,3.98% (inactive)
2,COc1cccc(CNC(=O)[C@H]2CCCN2C(=O)[C@H]2CCCN2C(=O)C2CCCCC2)c1,-6.3% (inactive)
3,COc1ccc(-c2cc(C(F)(F)F)nc(SCCC(=O)NCc3ccco3)n2)cc1,-3.08% (inactive)
4,CC(=O)N1CCCc2cc(S(=O)(=O)N3CCCC(C(=O)N4CCN(c5cccc(Cl)c5)CC4)C3)ccc21 (stereo not drawn),77.3% (active)
5,CCOC(=O)c1c(NC(=O)CSc2nnc(Cc3csc(N)n3)n2C)sc(C)c1C,-6.84% (inactive)
6,O=C1COc2ccc(C(=O)COC(=O)CCOc3ccccc3)cc2N1,-1.45% (inactive)
7,COc1ccc(C2C(C#N)=C(N)Oc3n[nH]c(C)c32)cc1CN1CCN(c2ccc(F)cc2)CC1 (stereo not drawn),-5.67% (inactive)
8,CC(CCc1ccccc1)NCC(O)c1cccc([N+](=O)[O-])c1 (stereo not drawn),26.9% (active)
9,COC(=O)c1cccc([N+](=O)[O-])c1CS(=O)(=O)c1ccc(C)cc1,13.8% (active)
10,COC(=O)[C@]1(Cc2ccccc2)NC=C(C(=O)c2ccccc2)[C@@H]1c1cccc(OC)c1,-6.78% (inactive)
11,O=C(N[C@H](Cc1ccccc1)C(=O)N1CCCN(Cc2cccs2)CC1)[C@H]1O[C@@H](n2ccc(=O)[nH]c2=O)[C@H](O)[C@@H]1O,-5.35% (inactive)
12,CC(C)(C)n1nc(C2CC2)c(Br)c1NC(=O)c1ccccc1F,-6.97% (inactive)
13,O=C(CSc1ccc(-c2cccs2)nn1)Nc1ccccc1F,-4.48% (inactive)
14,CCCn1nc(C(=O)NNC(=O)CSCC(=O)Nc2cc(C)on2)c2ccccc2c1=O,21.7% (active)
15,Nc1ncnc2c1ncn2[C@@H]1O[C@H](C(=O)N[C@@H](CCc2ccccc2)C(=O)N2CCCN(Cc3cccs3)CC2)[C@@H](O)[C@H]1O,-6.23% (inactive)
16,CCCN1Cc2cccc(C(=O)NCc3ccccc3)c2C1=O,-3.84% (inactive)
17,CCOC(=O)N1CCN(Cc2nc3cc(NC(C)=O)ccc3n2C)CC1,-9.27% (inactive)
18,CC1CCN(C(=O)c2ncn3c2C(=O)N[C@@H](C)C3)CC1,-3.89% (inactive)
19,NC(=O)c1ccc(NC(=O)COC(=O)C(Cc2ccccc2)NC(=O)c2ccccc2)cc1 (stereo not drawn),15.4% (active)
20,CN(C)C(=O)N1CCN(C(=O)[C@@H](Cc2ccccc2)NC(=O)[C@H]2O[C@@H](n3ccc(N)nc3=O)[C@H](O)[C@@H]2O)CC1,-7.47% (inactive)
21,O=C(NN=Cc1ccco1)C(=O)Nc1ccc(Cl)c([N+](=O)[O-])c1,-5.99% (inactive)
22,O=C1Nc2ccccc2C1=NN=Cc1ccco1,-6.76% (inactive)
23,CN(CC(=O)Nc1ccc(OC(F)(F)F)cc1)C(=O)C1CCC1,-3.79% (inactive)
24,Cn1c(CN2CCOCC2)nc2cc(NC(=O)c3ccc(Cl)cc3)ccc21,74.6% (active)

row,SMILES,inhibition
1,O=C(CC(O)(C(F)(F)F)C(F)(F)F)Nc1ccc(Cl)c(Cl)c1,58.6% (active)
2,CCCCNC(=O)c1ccccc1NC(=O)c1ccccc1N(C)S(C)(=O)=O,-3.23% (inactive)
3,OC(c1ccccc1)(c1ccccc1)C1CCN(CCCOc2ccc(-c3ccsc3)cc2)CC1,-4.38% (inactive)
4,COc1cc2c(cc1OC)C(c1cccc([N+](=O)[O-])c1)=NCC2,13.9% (active)
5,CCCCCCCCN1C(=O)[C@@H](CC(=O)NCCCC)C[C@@]2(C(=O)OC)C1=C[C@H](C(C)(C)C)O[C@@H]2C,-5.71% (inactive)
6,O=C(NC(Nc1nc2ccc([N+](=O)[O-])cc2s1)(C(F)(F)F)C(F)(F)F)c1ccccc1,20% (active)
7,COC(=O)[C@]12C[C@H](CC(=O)NCc3ccccc3)C(=O)N(CCC3=CCCCC3)C1=C[C@H](C(C)(C)C)O[C@@H]2C,-4.94% (inactive)
8,COc1cc2c(cc1OC)CN(C(=O)c1ccc(S(=O)(=O)N3CCCCCC3)cc1)CC2,1.33% (inactive)
9,Cn1c(N)c(C(=O)COC(=O)COc2ccc(Cl)cc2)c(=O)n(C)c1=O,-5.52% (inactive)
10,Nc1ccn([C@@H]2O[C@H](C(=O)N[C@H]3CCCCNC3=O)[C@@H](O)[C@H]2O)c(=O)n1,-3.96% (inactive)
11,COc1ccc(OC)c(C(=O)NC2CCCc3c2cnn3-c2cc(C)cc(C)c2)c1 (stereo not drawn),-8.72% (inactive)
12,COc1cccc(OCc2cc(C(=O)N3CCN(C(=O)c4ccco4)CC3)no2)c1,-10.3% (inactive)
13,COc1ccc(NC(=O)CSc2nc(N)c(-c3ccccc3)c(=O)[nH]2)cc1,1.59% (inactive)
14,COC(=O)C1=C(C)N(Cc2ccc(C(F)(F)F)cc2)C(=NCc2ccc(C(F)(F)F)cc2)NC1c1cccc(Cl)c1 (stereo not drawn),-3.2% (inactive)
15,CC(=O)c1cccc(OCc2cc(C(=O)NC(C)Cc3cccnc3)no2)c1 (stereo not drawn),0.17% (inactive)
16,O=C(Nc1ccc(CN2CCOCC2)cc1)c1cc(Cl)ccc1Cl,-7.17% (inactive)
17,COc1cccc(CNC(=O)[C@H]2CCCN2C(=O)[C@H]2CCCN2C(=O)c2cc(F)cc(F)c2)c1,-4.4% (inactive)
18,CC1(C)CC(N2CCN(C(c3ccccc3)c3ccccc3)CC2)=CC(=[N+]2CCCCC2)C1,39.8% (active)
19,Nc1[nH]c(C(=O)c2ccccc2)c(-c2ccc(Cl)cc2Cl)c1C(=O)c1ccccc1,-7.95% (inactive)
20,COc1cc2c(cc1OC)C(Cc1cc(OC)c(OC)cc1[N+](=O)[O-])=NCC2,-6.44% (inactive)
21,COc1ccccc1C(=O)N1O[C@]23C=C[C@]14C[C@@H](O)CC[C@]4(C)C2CC[C@]1(C)[C@@H]([C@H](C)/C=C/[C@H](C)C(C)C)CC[C@H]13 (stereo partly drawn),-7.73% (inactive)
22,CCOC(=O)c1c(NC(=O)CSc2nnc(CNc3ccc(C)cc3C)o2)sc(C)c1C,-5.1% (inactive)
23,O=C(CCc1ccccc1)Nc1nn[nH]n1,-3.85% (inactive)
24,O=C(/C=C/c1c(F)cccc1Cl)Nc1nn[nH]n1,13.1% (active)

row,SMILES,inhibition
1,COc1ccc(OC)c2c(N)c(C#N)c(C(F)(F)C(F)(F)F)nc12,1.89% (inactive)
2,Cc1ccccc1C(=O)N[C@H](C(=O)N1CCC[C@H]1C(=O)NCc1ccccc1)C(C)C,-4.85% (inactive)
3,COC(=O)[C@H](CC(C)C)NS(=O)(=O)c1c(F)cccc1F,-4.91% (inactive)
4,COc1ccc(CCNc2nc3ccc(C)cc3n3cnnc23)cc1OC,18.6% (active)
5,COCCNc1nc(N)c([N+](=O)[O-])c(N2CCCCCC2)n1,-10.6% (inactive)
6,CN(C)S(=O)(=O)c1ccc(C(=O)NCC(C)(C)N2CCOCC2)cc1,-0.16% (inactive)
7,N#Cc1cccc(C(=O)NCC2CCN(C(=O)C(=O)c3cc4ccccc4o3)CC2)c1,-3.55% (inactive)
8,COC(=O)[C@]12C[C@H](CC(=O)NCCc3ccccc3OC)C(=O)N(Cc3ccccc3)C1=C[C@H](C(C)C)O[C@@H]2C1CC1,-6.79% (inactive)
9,Clc1cccc2c1C1CC2CCN1Cc1ccccc1 (stereo not drawn),-7.78% (inactive)
10,C=CCN=C1NC(c2ccccc2)C(C(=O)OC)=C(C)N1Cc1ccc(C(F)(F)F)cc1 (stereo not drawn),-6.78% (inactive)
11,COC(=O)C1=C(C(=O)OC)C2C=C(C(C)C)C1C(=O)C2(C)O (stereo not drawn),-4.32% (inactive)
12,Cc1ccc2nc(-c3ccc(CN4CCC(n5cc(-c6ccccc6)[nH]c5=O)CC4)cc3)c(-c3ccccc3)nc2c1,-5.31% (inactive)
13,C=CC1=CCN(S(=O)(=O)C(C)(C)C)[C@@H]1CCO,-6.58% (inactive)
14,Nc1[nH]c(C(=O)c2ccc(Br)cc2)c(-c2ccc3c(c2)OCO3)c1C(=O)NCCc1c[nH]c2ccccc12,-6.84% (inactive)
15,Cc1ccc(NC(=O)N2c3ccccc3SC2c2ccco2)c(C)c1 (stereo not drawn),-5.21% (inactive)
16,CCCCNc1cccc2c1S(=O)(=O)N[C@@H](C)CO2,0.83% (inactive)
17,CC(C)[C@H]1COCCS(=O)(=O)N1Cc1ccccc1-c1cccc2c1sc1ccccc12,-3.29% (inactive)
18,Cc1noc(C)c1NC(=O)Nc1ccc2c(c1)C(=O)N([C@H](C)CO)C[C@H](C)[C@H](CN(C)Cc1ccncc1)OCCCC[C@@H](C)O2,-3.2% (inactive)
19,CC1CN(c2nc(Nc3ccccc3)nc(N)c2[N+](=O)[O-])CC(C)O1 (stereo not drawn),-0.56% (inactive)
20,COC(=O)c1nc(NC(=O)c2ccc(C(C)(C)C)cc2)n[nH]1,-1.62% (inactive)
21,O=C(/C=C/c1c(Cl)cccc1Cl)NCc1ccccc1,-6.6% (inactive)
22,COC(=O)[C@]12C[C@H](CC(=O)NCc3cccc(C(F)(F)F)c3)C(=O)N(Cc3ccc4c(c3)OCO4)C1=C[C@H](COCc1ccccc1)O[C@@H]2C,-4.92% (inactive)
23,Cc1ccc2nc(CN(C)C(=O)[C@@H](Cc3ccccc3)NC(=O)[C@H]3O[C@@H](n4ccc(=O)[nH]c4=O)[C@H](O)[C@@H]3O)[nH]c2c1,-7.44% (inactive)
24,Cc1ccc(S(=O)(=O)N2CCN(C(=O)COC(=O)c3c(C)cc(C)cc3C)CC2)c(C)c1,14.7% (active)

row,SMILES,inhibition
1,CC1(C)OC(=O)C2=C(CC(CCc3ccccc3)OC2c2ccc(Cl)cc2)O1 (stereo not drawn),-5.79% (inactive)
2,COc1ccc(C(=O)NC2CCCc3c2cnn3-c2cccc(C)c2C)c(OC)n1 (stereo not drawn),4.34% (inactive)
3,CCOC(=O)/C=C/c1ccccc1O,-6.85% (inactive)
4,COc1ccccc1CCn1cnc(-c2ccccc2)c1C(C)C,-9.98% (inactive)
5,c1coc(CNc2ncnc3ccccc23)c1,82.2% (active)
6,CCN1/C(=C\c2ccc3ccccc3[n+]2CC)Sc2cc(C)ccc21,45.8% (active)
7,COc1ccc(N2CCN(C(=O)c3ccccc3NC(=O)C3=C(C)OCCS3)CC2)cc1,-6.97% (inactive)
8,COc1ccc(CCNc2nc(C)cc(C)n2)cc1OC,-8.92% (inactive)
9,CN(CCc1cn[nH]c1)C(=O)CC1C(=O)NCCN1Cc1cccc(Oc2ccccc2)c1 (stereo not drawn),-7.77% (inactive)
10,C[C@H](O)[C@@H]1C(=O)N2CCc3c([nH]c4c(-c5ccc6c(c5)OCO6)cccc34)[C@@H]2C[C@@H]1N(C)C(=O)c1ccco1,-7.36% (inactive)
11,CC(=O)OCCC(C)C,-6.17% (inactive)
12,CC(C)[C@@H](C(=O)OCC(=O)c1ccc2c(c1)NC(=O)CO2)N1C(=O)c2ccccc2C1=O,42.5% (active)
13,COc1ccc(C2CC(=O)Nc3sc(=N)c4c(N)c(C#N)c(N)nc4c32)cc1OC (stereo not drawn),64.7% (active)
14,COCCNC(=S)N(C)[C@H]1C[C@H]2c3[nH]c4ccccc4c3CCN2C[C@H]1[C@H](C)O,-3.71% (inactive)
15,C[C@@H](CN1C2=NC[C@@H](Cc3ccccc3)N2C[C@H]1Cc1ccc(O)cc1)NC(=O)CCC1CCCCC1,-7.8% (inactive)
16,COCCN1Cc2cccc(C(=O)Nc3ccccc3OC)c2C1=O,41.5% (active)
17,CN(CC(=O)Nc1ccc(Cl)c(C(F)(F)F)c1)C(=O)CCC(=O)c1ccccc1,-4.03% (inactive)
18,O=C(NCc1ccccc1)[C@@H]1CCCN1C(=O)[C@H]1CCCN1C(=O)c1cccc(Cl)c1,-6.19% (inactive)
19,COC(=O)[C@]12C[C@H](CC(=O)NCCCCc3ccccc3)C(=O)N(Cc3ccc4c(c3)OCO4)C1=C[C@H](C(C)(C)C)O[C@@H]2C,-7.85% (inactive)
20,COC(=O)c1ccc(COC(=O)c2cnc(Cl)c(Cl)c2)cc1,-9.03% (inactive)
21,CCOC(=O)c1cc2n(c1C)-c1ccccc1C2=O,15.1% (active)
